Results taken from the supplement of paper PMC9135407.
Counter-ions that a name gives are not always drawn.

tested on: primary human hepatic stellate cells (donor 1); assay: COL1A1 mRNA fold change vs DMSO (normalised to PSMB2); higher = more COL1A1 expression, active = hit call of the paper; conditions: 48 h
Procedure: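 Secondary qRT-PCR screen in primary human HSCs (donor 1), 384-well plates, with compounds dispensed in quadruplicate and incubated for 48 h. Cells-to-CT lysates were used for multiplexed TaqMan qPCR of ACTA2 or COL1A1 with PSMB2 as reference. Fold changes versus DMSO come from a linear model (Ct_gene ~ Ct_PSMB2 + plate + chemical). A hit is defined as COL1A1 and ACTA2 FC <0.5 (FDR <0.05) with PSMB2 between 0.2 and 2.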

SMILES	COL1A1 mRNA fold change
C[C@H](N)Cn1ccc2cc(F)c(Cl)cc21 [Ro 60-0175 fumarate] (33.3333 µM)	2.21 (inactive)
CN(C(=O)Cc1ccc(Cl)c(Cl)c1)[C@H](CN1CCCC1)c1ccccc1 [ICI-199,441 hydrochloride] (33.3333 µM)	0.743 (inactive)
CN[C@@H]1C[C@H]2O[C@@](C)([C@@H]1OC)n1c3ccccc3c3c4c(c5c6ccccc6n2c5c31)C(=O)NC4 [staurosporine] (35.6667 µM)	0.11 (inactive)
O=c1[nH]c2ccccc2n1C1CCN(CCCC(c2ccc(F)cc2)c2ccc(F)cc2)CC1 [Pimozide] (33.3333 µM)	0.027 (inactive)
CCCCCCCCCCCCCC(=O)O[C@@H]1[C@@H](C)[C@@]2(O)[C@@H](C=C(CO)C[C@]3(O)C(=O)C(C)=C[C@@H]23)[C@@H]2C(C)(C)[C@]12OC(C)=O [Phorbol 12-myristate 13-acetate] (27.0333 µM)	0.71 (inactive)
CC1=C(O)C(=O)C=C2C1=CC=C1[C@@]2(C)CC[C@@]2(C)[C@@H]3C[C@](C)(C(=O)O)CC[C@]3(C)CC[C@]12C [Celastrol] (3.33333 µM)	1.09 (inactive)
O=C1/C(=C/c2ccccc2)C[C@@]2(O)[C@H]3Cc4ccc(O)c5c4[C@@]2(CCN3CC2CC2)[C@H]1O5 [BNTX maleate] (33.3333 µM)	0.233 (inactive)
CC1=C(CC/C(C)=C/CCC2=CC[C@H](C3=CC(=O)O[C@H]3O)O[C@H]2O)C(C)(C)CCC1 [Manoalide] (40 µM)	0.236 (active)
CN1[C@@H]2CC[C@H]1C[C@@H](OC(c1ccc(F)cc1)c1ccc(F)cc1)C2 [3 α-Bis-(4-fluorophenyl) methoxytropane hydrochloride] (33.3333 µM)	1.54 (inactive)
CCN1CCN(C(=O)Cc2ccc(Nc3ncc(F)c(Nc4ccc(C(=O)Nc5ccccc5Cl)cc4)n3)cc2)CC1 [Aurora A Inhibitor I] (33.3333 µM)	0.0414 (inactive)
C[C@@H]1O[C@@H](O[C@H]2C[C@@H](O)[C@]3(CO)[C@H]4[C@H](O)C[C@]5(C)[C@@H](C6=CC(=O)OC6)CC[C@]5(O)[C@@H]4CC[C@]3(O)C2)[C@H](O)[C@H](O)[C@H]1O [Ouabain] (33.3333 µM)	0.0962 (active)
COc1ccc2c(c[n+](C)c3c4cc5c(cc4ccc23)OCO5)c1OC (6.66667 µM)	0.204 (inactive)
COc1ccc2[nH]cc(C3=CCNCC3)c2c1 (33.3333 µM)	2.45 (inactive)
CC[C@H]1CN2CCc3cc(OC)c(OC)cc3[C@@H]2C[C@@H]1C[C@H]1NCCc2cc(OC)c(OC)cc21 [Emetine] (12.0333 µM)	0.216 (active)
C[C@]12CC[C@H](O)C[C@H]1CC[C@@H]1[C@@H]2CC[C@]2(C)[C@@H](C3=CC(=O)OC3)CC[C@]12O [Digitoxigenin] (33.3333 µM)	0.099 (active)
O=[N+]([O-])/C=C/c1ccc2c(c1)OCO2 (3.7 µM)	0.638 (inactive)
CO[C@H]1CC[C@@H](O[C@H]2C[C@H]([C@]3(C)CC[C@]4(C[C@H](O)[C@@H](C)[C@@H]([C@@H](C)/C=C(\C)C(=O)[C@H](C)C[C@H](C)C(=O)O)O4)O3)O[C@]3(O[C@@H]([C@H]4O[C@@](O)(CO)[C@H](C)C[C@@H]4C)C[C@@H]3C)[C@@H]2C)O[C@@H]1C [Nanchangmycin] (11.1 µM)	0.223 (active)
CCN(CC)CCO[C@H]1CC[C@@]2(C)C(=CC[C@@H]3[C@@H]2CC[C@]2(C)C(=O)CC[C@@H]32)C1 (33.3333 µM)	0.921 (inactive)
CC1=NCCc2c1[nH]c1cc(O)ccc21 [Harmalol hydrochloride dihydrate] (24.4333 µM)	1.24 (inactive)
Fc1cc(F)c2c(c1)[C@H]1C=CC[C@H]1C(c1cccnc1)N2 (some centres not stated) [Golgicide A] (33.3333 µM)	0.111 (active)
O=C1C2CCN(CC2)C1(CO)CO (90 µM)	1.07 (inactive)
CC(C(=O)OC1CC2CCC(C1)N2C)c1ccc(Br)cc1 (configuration not stated) [PG-9 maleate] (33.3333 µM)	0.598 (inactive)
